Data taken from PubChem BioAssay (Tox21).
Records with an inconclusive call do not appear. Active and inactive are the calls of the source. Unless noted, calls follow the shape of the dose curve; as a rule, active = well fitted curve in the direction sought with a large enough effect in the repeat runs; inconclusive = weak or mixed curves; inactive = no such curve, though single readings can be large; an effect the other way counts as inactive or inconclusive.

Columns and labels:
[1] = qHTS assay to identify small molecule agonists of the peroxisome proliferator-activated receptor delta (PPARd) signaling pathway - cell viability counter screen (AID 743211); also: nearly all actives have a fitted effect of over 55% in size; also: potency is read from the fitted curve at half-maximal effect; as to activity change, negative = cytotoxicity: % is scaled to controls: 0 for no effect and ±100 for the full control effect
In short: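 Luminescent ATP viability assay (CellTiter-Glo, 30 min RT) in UAS-bla HEK293H cells carrying the PPAR delta reporter construct, 3000 cells/well, after a 17 h compound treatment at 37 C.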

[2] = qHTS assay to identify small molecule antagonists of the peroxisome proliferator-activated receptor delta (PPARd) signaling pathway - cell viability counter screen (AID 743213); also: nearly all actives have a fitted effect of over 50% in size; also: potency is read from the fitted curve at half-maximal effect
In short: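 HEK293H cells with the PPARd UAS-bla reporter, co-treated 17 h at 37 C with compounds and L165041 (300 nM final), were lysed with CellTiter-Glo. Luminescence indicated viable cell content.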

[3] = qHTS assay to identify small molecule agonists of the farnesoid-X-receptor (FXR) signaling pathway - cell viability counter screen (AID 743218); also: nearly all actives have a fitted effect of over 45% in size; also: potency is read from the fitted curve at half-maximal effect
In short: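 Luminescence from CellTiter-Glo, read after 30 min at RT, reports viability of GeneBLAzer FXR-UAS-bla HEK 293T cells treated 16 h with compounds in the wells used for the beta-lactamase reporter.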

[4] = qHTS assay to identify small molecule antagonists of the farnesoid-X-receptor (FXR) signaling pathway - cell viability counter screen (AID 743221; active = well fitted cell-killing curve with a large enough effect in the repeat runs, not every such curve was filed as active; also: nearly all actives have a fitted effect of over 50% in size; also: potency is read from the fitted curve at half-maximal effect)
In short: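 In GeneBLAzer FXR-UAS-bla HEK 293T cells stimulated with 50 uM chenodeoxycholic acid (final), compounds acted for 16 h at 37 C. Viability was assessed afterwards by CellTiter-Glo luminescence.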

[5] = biological target: Vitamin D3 receptor (Homo sapiens) (UniProt P11473); test: qHTS assay to identify small molecule agonists of the vitamin D receptor (VDR) signaling pathway (AID 743222; calls by dose curve; also: % is scaled to controls: 0 for no effect and ±100 for the full control effect)
In short: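 Beta-lactamase reporter readout (LiveBLAzer B/G FRET, 2 h RT) in VDR-bla cells after 16 h compound treatment at 37C, 5% CO2; cells pre-incubated 4 h before pin transfer of DMSO solutions.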

[6] = qHTS assay to identify small molecule antagonists of the vitamin D receptor (VDR) signaling pathway - cell viability counter screen (AID 743225); also: nearly all actives have a fitted effect of over 50% in size; also: potency is read from the fitted curve at half-maximal effect
In short: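 Luminescent cell viability (CellTiter-Glo) in VDR-bla HEK 293T cells after 16 h compound exposure at 37C in the presence of 3 nM final 1-alpha,25-dihydroxy vitamin D3.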

[7] = qHTS assay to identify small molecule antagonists of the retinoid-related orphan receptor gamma (ROR-gamma) signaling pathway - cell viability counter screen (AID 1159520); also: nearly all actives have a fitted effect of over 50% in size; also: potency is read from the fitted curve at half-maximal effect
In short: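 Cytotoxicity was read from cellular ATP (CellTiter-Glo luminescence) after 16 hr at 37 C with 1 uM doxycycline induction. The inducer was added 2 hr after compound transfer to Tet-on ROR gamma CHO cells.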

[8] = biological target: Nuclear receptor ROR-gamma (Homo sapiens) (UniProt P51449); test: qHTS assay to identify small molecule antagonists of the retinoid-related orphan receptor gamma (ROR-gamma) signaling pathway (AID 1159521; also: nearly all actives have a fitted effect of over 50% in size; also: potency is read from the fitted curve at half-maximal effect)
In short: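 CHO cells expressing RORγ under a TET-on promoter, luciferase under RORE control. Dox 1 uM final, 16 h; compounds added 2 h prior. Luminescence decrease measured.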

[9] = qHTS assay to identify small molecule agonists of the AP-1 signaling pathway - cell viability counter screen (AID 1159525; calls by dose curve; also: nearly all actives have a fitted effect of over 55% in size)
In short: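 Intracellular ATP by Cell Titer Glo luminescence (30 min, RT) in the same ME-180 AP-1-bla wells after the 5 h compound exposure at 37 °C. Normalised to tetra n-octyl ammonium bromide and DMSO controls.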

[10] = qHTS assay to identify small molecule agonists of the vitamin D receptor (VDR) signaling pathway - cell viability counter screen (AID 743224)
In short: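 Cytotoxicity counter screen: VDR-bla cells, 16 h compound exposure at 37C, 5% CO2; CellTiter-Glo luminescence, 30 min RT, same wells as bla read.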

[11] = qHTS assay to identify small molecule agonists of the RXR signaling pathway - cell viability counter screen (AID 1159529); also: nearly all actives have a fitted effect of over 50% in size; also: potency is read from the fitted curve at half-maximal effect
In short: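 Same-well viability check after the LiveBLAzer FRET read: CellTiter-Glo added, luminescence measured after 30 min at room temperature. Reporter HEK 293T cells had been treated with compounds for 16 hr following a 5 hr preincubation.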

[12] = qHTS assay to identify small molecule antagonists of the retinoid acid receptor (RAR) signaling pathway - cell viability counter screen (AID 1159551); also: % is scaled to controls: 0 for no effect and ±100 for the full control effect; nearly all actives have a fitted effect of over 35% in size
In short: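 C3RL4 RARE-luciferase line; cpds + retinol 1 uM final, 6 h, 37 C/5% CO2; CellTiter-Glo ATP luminescence, 30 min RT.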

[13] = qHTS assay to identify small molecule agonists of the AP-1 signaling pathway (AID 1159526; calls by dose curve; also: % is scaled to controls: 0 for no effect and ±100 for the full control effect)
[14] = biological target: Retinoic acid receptor RXR-alpha (Homo sapiens) (UniProt P19793); test: qHTS assay to identify small molecule agonists of the RXR signaling pathway (AID 1159527; calls by dose curve; also: nearly all actives have a fitted effect of over 35% in size; also: potency is read from the fitted curve at half-maximal effect)
In short: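 Beta-lactamase reporter assay, agonist format. Engineered HEK 293T line, charcoal-stripped FBS at 2%, overnight (16 hr) exposure, fluorescence at 460 and 530 nm after 405 nm excitation.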

[15] = qHTS assay to identify small molecule antagonists of the retinoic acid receptor (RAR) signaling pathway (AID 1159552; also: nearly all actives have a fitted effect of over 50% in size; also: potency is read from the fitted curve at half-maximal effect)
In short: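 Readout: luciferase luminescence, 30 min post-reagent at RT. Setup: C3RL4 RARE reporter cells, compounds plus retinol 1 uM final, 6 hr incubation at 37 C and 5% CO2.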

[16] = biological target: Peroxisome proliferator-activated receptor delta (Homo sapiens) (UniProt Q03181); test: qHTS assay to identify small molecule antagonists of the peroxisome proliferator-activated receptor delta (PPARd) signaling pathway (AID 743215; active = well fitted inhibition curve with a large enough effect in the signal ratio in the repeat runs, not every such curve was filed as active; the % refers to the signal ratio;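 also: cells stimulated with agonist L165041 at 300 nM final during compound exposure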; also: potency is read from the fitted curve at half-maximal effect)
In short: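 HEK293H GeneBLAzer PPARd UAS-bla reporter cells; cpd + L165041 300 nM final, 17 h 37 C; LiveBLAzer B/G FRET substrate 2 h RT; fluorescence intensity read-out. Antagonist mode.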

[17] = biological target: Vitamin D3 receptor (Homo sapiens) (UniProt P11473); test: qHTS assay to identify small molecule antagonists of the vitamin D receptor (VDR) signaling pathway (AID 743223; active = well fitted inhibition curve with a large enough effect in the signal ratio in the repeat runs, not every such curve was filed as active; the % refers to the signal ratio; also: potency is read from the fitted curve at half-maximal effect)
In short: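 Agonist 1alpha,25-dihydroxyvitamin D3 (3 nM in well) was added with each compound to VDR-bla cells preincubated 4 h. Cells stood 16 h at 37C, then FRET substrate 2 h at room temperature; fluorescence intensity recorded.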

[18] = biological target: Peroxisome proliferator-activated receptor delta (Homo sapiens) (UniProt Q03181); test: qHTS assay to identify small molecule agonists of the peroxisome proliferator-activated receptor delta (PPARd) signaling pathway (AID 743212; calls by dose curve; also: % is scaled to controls: 0 for no effect and ±100 for the full control effect)
In short: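 Steps: seed PPARd-bla HEK293H cells; incubate 5 h, 37 C, 5% CO2; add compounds in DMSO; incubate, 37 C; add LiveBLAzer B/G FRET substrate; hold 2 h at room temperature; measure fluorescence.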

Chain of Peroxisome proliferator-activated receptor delta (Homo sapiens) (Q03181 whole entry, looked up): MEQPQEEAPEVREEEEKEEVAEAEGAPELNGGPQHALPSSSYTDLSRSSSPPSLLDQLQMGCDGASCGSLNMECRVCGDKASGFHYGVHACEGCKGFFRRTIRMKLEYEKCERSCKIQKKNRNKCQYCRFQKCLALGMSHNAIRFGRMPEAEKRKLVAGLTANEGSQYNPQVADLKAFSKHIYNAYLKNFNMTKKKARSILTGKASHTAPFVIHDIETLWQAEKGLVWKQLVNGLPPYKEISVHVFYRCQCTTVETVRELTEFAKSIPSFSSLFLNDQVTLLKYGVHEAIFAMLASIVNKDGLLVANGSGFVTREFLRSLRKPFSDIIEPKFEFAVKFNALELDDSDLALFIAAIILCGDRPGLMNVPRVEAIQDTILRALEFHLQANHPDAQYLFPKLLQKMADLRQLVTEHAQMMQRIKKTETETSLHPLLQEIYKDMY
Chain of Vitamin D3 receptor (Homo sapiens) (P11473 whole entry, looked up): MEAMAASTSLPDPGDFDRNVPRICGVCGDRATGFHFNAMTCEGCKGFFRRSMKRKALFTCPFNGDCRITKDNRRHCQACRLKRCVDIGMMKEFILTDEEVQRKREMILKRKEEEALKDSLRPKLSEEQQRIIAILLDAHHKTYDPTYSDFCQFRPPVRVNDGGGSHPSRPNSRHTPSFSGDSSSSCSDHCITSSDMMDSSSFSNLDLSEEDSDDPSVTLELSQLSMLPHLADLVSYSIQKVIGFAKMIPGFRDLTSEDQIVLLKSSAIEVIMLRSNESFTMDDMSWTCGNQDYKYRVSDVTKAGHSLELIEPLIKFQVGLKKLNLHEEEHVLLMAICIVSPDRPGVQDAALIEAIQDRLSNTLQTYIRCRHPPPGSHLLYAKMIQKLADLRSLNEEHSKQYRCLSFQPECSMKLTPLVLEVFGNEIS
Chain of Retinoic acid receptor RXR-alpha (Homo sapiens) (P19793 whole entry, looked up): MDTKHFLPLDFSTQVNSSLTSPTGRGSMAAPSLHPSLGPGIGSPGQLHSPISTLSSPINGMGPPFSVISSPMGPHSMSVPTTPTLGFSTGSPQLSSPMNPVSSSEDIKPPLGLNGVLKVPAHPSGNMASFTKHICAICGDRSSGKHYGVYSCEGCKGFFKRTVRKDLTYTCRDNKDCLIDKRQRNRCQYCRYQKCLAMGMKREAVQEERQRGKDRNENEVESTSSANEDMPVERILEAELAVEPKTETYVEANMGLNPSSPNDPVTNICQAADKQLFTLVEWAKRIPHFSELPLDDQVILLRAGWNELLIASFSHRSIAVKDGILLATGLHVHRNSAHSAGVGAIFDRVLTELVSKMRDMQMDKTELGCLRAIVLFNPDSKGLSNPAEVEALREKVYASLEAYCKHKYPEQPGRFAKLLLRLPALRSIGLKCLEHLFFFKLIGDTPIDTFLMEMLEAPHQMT

O=C(CCN1CCC(c2ccccc2)C1)c1ccc2c(c1)OCCO2 (stereo not drawn)
active: Potency [7] 26.6 µM | Potency [8] 33.5 µM
inactive: Potency [1] | Potency [2] | Potency [3] | Potency [4] | outcome [5] | Potency [6] | Potency [9]

Cc1cc(Br)ccc1NC(=O)CCl
active: Potency [1] 24.5 µM | Potency [2] 24.5 µM | Potency [3] 24.5 µM | Potency [4] 19.5 µM | Potency [10] 12.3 µM | Potency [6] 19.5 µM | Potency [7] 27.3 µM | Potency [8] 19.3 µM | Potency [11] 21.9 µM
inactive: Potency [12]

C=C1CC[C@H]2O[C@]2(C)CC[C@@H]2[C@@H]1CC2(C)C
inactive: Potency [7] | Potency [9] | Potency [13] | Potency [14] | Potency [11] | Potency [12]

CCNc1nc(NC(C)(C)C)nc(OC)n1
inactive: Potency [7] | Potency [9] | Potency [13] | Potency [14] | Potency [11] | Potency [15]

Nc1cc([N+](=O)[O-])ccc1Cl
inactive: Potency [7] | Potency [9] | Potency [13] | Potency [14] | Potency [11] | Potency [12]

CCc1cccc(CC)c1
inactive: Potency [7] | Potency [9] | Potency [13] | Potency [14] | Potency [11] | Potency [12] | Potency [15]

Cc1ccc(C2OC[C@@H]3OC(c4ccc(C)cc4)O[C@H]([C@H](O)CO)[C@@H]3O2)cc1 (stereo partly drawn)
inactive: Potency [7] | Potency [9] | Potency [13] | Potency [14] | Potency [11] | Potency [12] | Potency [15]

C1CCSC1
inactive: Potency [7] | Potency [9] | Potency [13] | Potency [14] | Potency [11] | Potency [12] | Potency [15]

O=C(Cl)c1ccc(Cl)cc1Cl
active: Potency [7] 61.1 µM
inactive: Potency [9] | Potency [13] | Potency [14] | Potency [11] | Potency [12] | Potency [15]

N#Cc1nc(Cl)c(Cl)c(Cl)c1Cl
inactive: outcome [5]
active: Potency [1] 7.76 µM | Potency [2] 15.5 µM | Potency [16] 7.76 µM | Potency [3] 13.8 µM | Potency [17] 6.92 µM | Potency [10] 11 µM | Potency [6] 19.5 µM | Potency [7] 1.93 µM | Potency [8] 2.73 µM | Potency [11] 15.5 µM

C=Cc1ccncc1
inactive: Potency [7] | Potency [9] | Potency [13] | Potency [14] | Potency [11] | Potency [12] | Potency [15]

CC(=O)CC(N)=O
inactive: Potency [7] | Potency [9] | Potency [13] | Potency [14] | Potency [11] | Potency [12] | Potency [15]

Cn1c(=O)[nH]c2ncn(C)c2c1=O
inactive: Potency [7] | Potency [9] | Potency [13] | Potency [14] | Potency [11] | Potency [12] | Potency [15]

O=C(N[C@H](CO)[C@H](O)c1ccc([N+](=O)[O-])cc1)C(Cl)Cl
inactive: Potency [1] | outcome [18] | Potency [2] | Potency [3] | Potency [7] | Potency [8] | Potency [13] | Potency [14] | Potency [11] | Potency [12]

CCCCCCCCc1ccc(Nc2ccc(CCCCCCCC)cc2)cc1
inactive: Potency [7] | Potency [9] | Potency [13] | Potency [14] | Potency [11] | Potency [12] | Potency [15]

CN1CCN(c2ccccc2/C=C2\SCCN(c3ccc(Cl)c(Cl)c3)C2=O)CC1
active: Potency [1] 24.5 µM | Potency [2] 24.5 µM | Potency [16] 21.9 µM | Potency [3] 43.6 µM | Potency [4] 54.9 µM | Potency [10] 38.9 µM | Potency [6] 43.6 µM | Potency [7] 68.6 µM | Potency [8] 7.7 µM | Potency [11] 24.5 µM | Potency [15] 48.6 µM
inactive: outcome [5]

COc1cc(/C=C/C(=O)CC(=O)/C=C/c2ccc(O)c(OC)c2)ccc1O
inactive: Potency [15]
active: Potency [1] 34.9 µM | Potency [3] 24.7 µM | Potency [4] 43.9 µM | Potency [10] 49.3 µM | Potency [6] 49.3 µM | Potency [7] 48.9 µM | Potency [8] 61.5 µM

CCC(O)CO (stereo not drawn)
inactive: Potency [7] | Potency [9] | Potency [13] | Potency [14] | Potency [11] | Potency [12]

O=C(O)CN(CCCN(CC(=O)O)CC(=O)O)CC(=O)O
inactive: activity, negative = cytotoxicity [7] 3.4% [at 19 µM] | viability change, negative = cytotoxic [9] -3.53% [at 15.8 µM] | activation [13] 3.51% [at 15.8 µM] | activation [14] 0.262% [at 15.8 µM] | activity change, negative = cytotoxicity [11] -1.37% [at 15.8 µM] | activity change, negative = cytotoxicity [12] 0.537% [at 19 µM]

C/C(=C\c1ccc(C(=O)O)cc1)c1ccc2c(c1)C(C)(C)CCC2(C)C
inactive: Potency [7] | Potency [9] | Potency [13] | Potency [11] | Potency [12]
active: Potency [14] 0.952 µM

CO[Si](OC)(c1ccccc1)c1ccccc1
active: Potency [8] 61.1 µM
inactive: Potency [7] | Potency [12]

CC1=CC[C@@H](C(C)(C)O)CC1
inactive: Potency [7] | Potency [9] | Potency [13] | Potency [14] | Potency [11]

C1=CCCC1
inactive: Potency [7] | Potency [9] | Potency [13] | Potency [14] | Potency [11] | Potency [12] | Potency [15]

COc1cc(OC)nc(NC(=O)NS(=O)(=O)Nc2ccccc2C(=O)N(C)C)n1
inactive: Potency [7] | Potency [9] | Potency [13] | Potency [14] | Potency [11] | Potency [12]

CCCCCCCCCC[N+](C)(CCCCCCCCCC)CCC[Si](OC)(OC)OC
active: Potency [1] 9.77 µM | Potency [2] 9.77 µM | Potency [3] 8.71 µM | Potency [10] 6.92 µM | Potency [7] 24.3 µM | Potency [8] 21.7 µM | Potency [11] 21.9 µM | Potency [15] 61.1 µM
inactive: outcome [18] | Potency [16] | Potency [17]

C=CC(=O)O[C@H]1C[C@@H]2CC[C@@]1(C)C2(C)C
inactive: Potency [7] | Potency [9] | Potency [13] | Potency [14] | Potency [11] | Potency [12] | Potency [15]

CCOC(=O)OC(=O)OCC
inactive: Potency [7] | Potency [9] | Potency [13] | Potency [14] | Potency [11] | Potency [12] | Potency [15]
